According to PubChem BioAssay (NCI):
Compounds without any hit were thinned out: in the full panel of roughly 83,000, 20% have a hit.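 Single-dose data. Exposure time 48 hours. Values below 10 considered active.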 Calls of active or inactive are those of the source.

Legend:
Assay in all cases: NCI-60 one-dose screen, 48 h (100 = growth as untreated, 0 = no growth, -100 = all killed)
Conditions in all cases: 10 µM unless noted
T-47D breast = tested on: T-47D breast
BT-549 breast = tested on: BT-549 breast
MDA-MB-435 melanoma = tested on: MDA-MB-435 melanoma
SW-620 colon = tested on: SW-620 colon
MCF7 breast = tested on: MCF7 breast
HCT-116 colon = tested on: HCT-116 colon
KM12 colon = tested on: KM12 colon
HCC-2998 colon = tested on: HCC-2998 colon

SMILES: CC(=O)c1c(-c2ccc(OC(F)(F)F)cc2)nc2ccccn12
- growth (T-47D breast): 80.6% (inactive)
- growth (BT-549 breast): 91.3% (inactive)
- growth (MDA-MB-435 melanoma): 102% (inactive)
- growth (SW-620 colon): 105% (inactive)
- growth (MCF7 breast): 89.8% (inactive)
- growth (HCT-116 colon): 80.8% (inactive)
- growth (KM12 colon): 97% (inactive)

SMILES: Cn1c(=O)c2[nH]c(CCCc3nc4c([nH]3)c(=O)n(C)c(=O)n4C)nc2n(C)c1=O
- growth (T-47D breast): 96.4% (inactive)
- growth (BT-549 breast): 121% (inactive)
- growth (MDA-MB-435 melanoma): 111% (inactive)
- growth (SW-620 colon): 112% (inactive)
- growth (MCF7 breast): 92.8% (inactive)
- growth (HCT-116 colon): 108% (inactive)
- growth (KM12 colon): 118% (inactive)

SMILES: O=C(Nc1nc2ccc(S(=O)(=O)Nc3ccc(C4(C(F)(F)F)CC4)cc3)cc2[nH]1)c1cnccn1
- growth (T-47D breast): 31.7% (inactive)
- growth (BT-549 breast): 44.6% (inactive)
- growth (MDA-MB-435 melanoma): -29.8% (active)
- growth (SW-620 colon): 18.5% (inactive)
- growth (MCF7 breast): 18.2% (inactive)
- growth (HCT-116 colon): 26.2% (inactive)
- growth (KM12 colon): 9.67% (active)

SMILES: FC(F)(F)c1cccc(Oc2ccc(Nc3ncnc4ccc(OCCCN5CCOCC5)cc34)cc2Cl)c1
- growth (T-47D breast): 32.7% (inactive)
- growth (BT-549 breast): 78.9% (inactive)
- growth (MDA-MB-435 melanoma): 43.2% (inactive)
- growth (SW-620 colon): 31.7% (inactive)
- growth (MCF7 breast): 28.7% (inactive)
- growth (HCT-116 colon): 28% (inactive)
- growth (KM12 colon): 17.1% (inactive)

SMILES: COc1cc(-c2nc3sccn3c2-c2ccnc(NCCNS(=O)(=O)c3ccc(F)cc3)n2)ccc1F
- growth (T-47D breast): -3.67% (active)
- growth (BT-549 breast): 10.5% (inactive)
- growth (MDA-MB-435 melanoma): 2.5% (active)
- growth (SW-620 colon): 26.9% (inactive)
- growth (MCF7 breast): 5.83% (active)
- growth (HCT-116 colon): 6.58% (active)
- growth (KM12 colon): 9.07% (active)

SMILES: Cc1ccc(C2CC(c3cccc(Nc4ccncc4)c3)=NN2c2cc(Cl)cc(Cl)c2)cc1 (configuration not stated)
- growth (T-47D breast): 80.3% (inactive)
- growth (BT-549 breast): 101% (inactive)
- growth (MDA-MB-435 melanoma): -63.2% (active)
- growth (SW-620 colon): -58% (active)
- growth (MCF7 breast): -45.1% (active)
- growth (HCT-116 colon): -78.1% (active)
- growth (KM12 colon): -67.5% (active)

SMILES: O=C1/C(=C/c2ccc(O)cc2)COc2ccc(-c3ccccc3)cc21
- growth (T-47D breast): 30.8% (inactive)
- growth (BT-549 breast): 80.9% (inactive)
- growth (MDA-MB-435 melanoma): 60.7% (inactive)
- growth (SW-620 colon): 76.4% (inactive)
- growth (MCF7 breast): 34.2% (inactive)
- growth (HCT-116 colon): 32.1% (inactive)
- growth (KM12 colon): 19.4% (inactive)

SMILES: CCc1c(Nc2ccc(C)cc2)[nH]c(N)nc1=S
- growth (T-47D breast): 90.1% (inactive)
- growth (BT-549 breast): 100% (inactive)
- growth (MDA-MB-435 melanoma): 104% (inactive)
- growth (SW-620 colon): 107% (inactive)
- growth (MCF7 breast): 91.3% (inactive)
- growth (HCT-116 colon): 98.3% (inactive)
- growth (KM12 colon): 104% (inactive)

SMILES: O=C(O)CCCCCCCCCCCCCCC(=O)O
- growth (T-47D breast): 110% (inactive)
- growth (BT-549 breast): 105% (inactive)
- growth (MDA-MB-435 melanoma): 109% (inactive)
- growth (SW-620 colon): 109% (inactive)
- growth (MCF7 breast): 97% (inactive)
- growth (HCT-116 colon): 107% (inactive)
- growth (KM12 colon): 102% (inactive)

SMILES: O=S(=O)(NCCCNc1nccc(-c2c(-c3cccc(O)c3)nc3occn23)n1)c1ccc(Br)cc1
- growth (T-47D breast): 83.2% (inactive)
- growth (BT-549 breast): 105% (inactive)
- growth (MDA-MB-435 melanoma): 40.6% (inactive)
- growth (SW-620 colon): 112% (inactive)
- growth (MCF7 breast): 98.8% (inactive)
- growth (HCT-116 colon): 65.2% (inactive)
- growth (KM12 colon): 94.4% (inactive)

SMILES: COc1ccc(CNCCN2C(=O)c3ccc4c5c(ccc(c35)C2=O)C(=O)N(CCNCc2ccc(OC)cc2)C4=O)cc1
- growth (T-47D breast): -19% (active)
- growth (MDA-MB-435 melanoma): -71.4% (active)
- growth (SW-620 colon): -88% (active)
- growth (MCF7 breast): -79.2% (active)
- growth (HCT-116 colon): -72.4% (active)
- growth (HCC-2998 colon): -92.3% (active)
- growth (KM12 colon): -81.8% (active)

SMILES: COc1cc2c(cc1[N+](=O)[O-])-c1ccc([N+](=O)[O-])cc1/C2=N/NC(N)=S
- growth (T-47D breast): 57.4% (inactive)
- growth (BT-549 breast): 61.6% (inactive)
- growth (SW-620 colon): 40.6% (inactive)
- growth (MCF7 breast): 22.5% (inactive)
- growth (HCT-116 colon): 33.8% (inactive)
- growth (HCC-2998 colon): 72.8% (inactive)
- growth (KM12 colon): 70.5% (inactive)

SMILES: Nc1c(Cl)cc([N+](=O)[O-])cc1Br
- growth (T-47D breast): 97.8% (inactive)
- growth (BT-549 breast): 97.5% (inactive)
- growth (MDA-MB-435 melanoma): 91.4% (inactive)
- growth (MCF7 breast): 99.9% (inactive)
- growth (HCT-116 colon): 105% (inactive)
- growth (HCC-2998 colon): 93.7% (inactive)
- growth (KM12 colon): 103% (inactive)

SMILES: COc1cccc2c1C(=O)c1c(O)c3c(c(O)c1C2=O)C[C@@](O)(C(=O)CO)C[C@@H]3O[C@H]1C[C@H](N)[C@@H](O)[C@H](C)O1
- growth (T-47D breast): 4.43% (active)
- growth (BT-549 breast): -39% (active)
- growth (MDA-MB-435 melanoma): -77.6% (active)
- growth (SW-620 colon): 0.619% (active)
- growth (MCF7 breast): 4.48% (active)
- growth (HCT-116 colon): 5.25% (active)
- growth (KM12 colon): 1.25% (active)

SMILES: C=C(C)[C@@H]1CC[C@]2(C=O)CC[C@]3(C)[C@H](CC[C@@H]4[C@@]5(C)CCCNC(C)(C)[C@@H]5CC[C@]43C)[C@@H]12
- growth (T-47D breast): 57.8% (inactive)
- growth (BT-549 breast): 88.7% (inactive)
- growth (MDA-MB-435 melanoma): 66.6% (inactive)
- growth (SW-620 colon): -31.4% (active)
- growth (MCF7 breast): 30% (inactive)
- growth (HCT-116 colon): 25.4% (inactive)
- growth (KM12 colon): 58.6% (inactive)

SMILES: O=c1[nH]c(=O)[nH]c(=S)[nH]1
- growth (T-47D breast): 98.9% (inactive)
- growth (BT-549 breast): 103% (inactive)
- growth (MDA-MB-435 melanoma): 103% (inactive)
- growth (SW-620 colon): 102% (inactive)
- growth (MCF7 breast): 97.8% (inactive)
- growth (HCT-116 colon): 98.5% (inactive)
- growth (KM12 colon): 102% (inactive)

SMILES: COc1cc(NCCCN(CC(C)C)C2CCCC2)c2ncccc2c1
- growth (T-47D breast): 29.9% (inactive)
- growth (BT-549 breast): 75.6% (inactive)
- growth (MDA-MB-435 melanoma): 89.2% (inactive)
- growth (SW-620 colon): 41.4% (inactive)
- growth (MCF7 breast): 0.473% (active)
- growth (HCT-116 colon): 37.8% (inactive)
- growth (KM12 colon): 93% (inactive)

SMILES: COc1cc2c(cc1[N+](=O)[O-])-c1ccc([N+](=O)[O-])cc1/C2=N\O
- growth (T-47D breast): 91.1% (inactive)
- growth (BT-549 breast): 73.1% (inactive)
- growth (SW-620 colon): 75.2% (inactive)
- growth (MCF7 breast): 58% (inactive)
- growth (HCT-116 colon): 71.8% (inactive)
- growth (HCC-2998 colon): 106% (inactive)
- growth (KM12 colon): 95.1% (inactive)

SMILES: c1ccc(-c2nn(-c3ccccc3)[n+](-c3ccccc3-c3ccccc3)n2)cc1
- growth (T-47D breast): 19.2% (inactive)
- growth (BT-549 breast): -0.13% (active)
- growth (MDA-MB-435 melanoma): 6.4% (active)
- growth (MCF7 breast): 8.29% (active)
- growth (HCT-116 colon): 7.4% (active)
- growth (HCC-2998 colon): 18.9% (inactive)
- growth (KM12 colon): 9.9% (active)

SMILES: c1ccc(-c2nn(-c3ccccc3)[n+](-c3cccc4ccccc34)n2)cc1
- growth (T-47D breast): 25% (inactive)
- growth (BT-549 breast): 13.4% (inactive)
- growth (MDA-MB-435 melanoma): -50.3% (active)
- growth (MCF7 breast): 11.7% (inactive)
- growth (HCT-116 colon): 7.65% (active)
- growth (HCC-2998 colon): 20.8% (inactive)
- growth (KM12 colon): 10.1% (inactive)

SMILES: Cc1ccc(S(=O)(=O)Nc2ccc(Cl)cc2)cc1
- growth (T-47D breast): 106% (inactive)
- growth (BT-549 breast): 106% (inactive)
- growth (MDA-MB-435 melanoma): 101% (inactive)
- growth (SW-620 colon): 105% (inactive)
- growth (MCF7 breast): 93.7% (inactive)
- growth (HCT-116 colon): 97.4% (inactive)
- growth (KM12 colon): 105% (inactive)

SMILES: COc1cc2nnn3c4ncccc4c(N=O)c3c2cc1OC
- growth (T-47D breast): 51.8% (inactive)
- growth (MDA-MB-435 melanoma): 90.5% (inactive)
- growth (SW-620 colon): 46.3% (inactive)
- growth (MCF7 breast): 21.4% (inactive)
- growth (HCT-116 colon): 28.9% (inactive)
- growth (HCC-2998 colon): 106% (inactive)
- growth (KM12 colon): 87% (inactive)

SMILES: CN1CCCC1=Nc1ccccc1
- growth (T-47D breast): 106% (inactive)
- growth (BT-549 breast): 130% (inactive)
- growth (SW-620 colon): 112% (inactive)
- growth (MCF7 breast): 97.2% (inactive)
- growth (HCT-116 colon): 114% (inactive)
- growth (HCC-2998 colon): 110% (inactive)
- growth (KM12 colon): 114% (inactive)

SMILES: Nc1c(C(=O)Nc2cccc3ccncc23)sc2nc3c(cc12)C(=O)CCC3
- growth (T-47D breast): 48.5% (inactive)
- growth (BT-549 breast): 50.6% (inactive)
- growth (MDA-MB-435 melanoma): -35% (active)
- growth (SW-620 colon): 31.1% (inactive)
- growth (MCF7 breast): 21.5% (inactive)
- growth (HCT-116 colon): 43.4% (inactive)
- growth (KM12 colon): 30.8% (inactive)

SMILES: CC(O)(CO)c1ccccc1 (configuration not stated)
- growth (T-47D breast): 102% (inactive)
- growth (BT-549 breast): 93.6% (inactive)
- growth (MDA-MB-435 melanoma): 99.1% (inactive)
- growth (SW-620 colon): 103% (inactive)
- growth (MCF7 breast): 98.7% (inactive)
- growth (HCT-116 colon): 98.3% (inactive)
- growth (KM12 colon): 103% (inactive)

SMILES: COc1cc(/C=C/C(=O)c2ccc(Nc3ncnc4ccccc34)cc2)cc(OC)c1
- growth (T-47D breast): 117% (inactive)
- growth (BT-549 breast): 26.9% (inactive)
- growth (MDA-MB-435 melanoma): -39.2% (active)
- growth (SW-620 colon): -66.1% (active)
- growth (MCF7 breast): 0.628% (active)
- growth (HCT-116 colon): -87.3% (active)
- growth (KM12 colon): -49.8% (active)
